This is a sample that favours compounds with a hit; in the whole collection about 4.7% have one here.
D1 antag – human D1 dopamine receptor antagonism; P21728; HEK293 TREx D1 cells, calcium flux, dopamine EC80; hits give low values; activity change, negative = inhibition, % at 10 µM; 3.2% of 360,000 active; in the data active = activity change below about -30%
Target sequence (P21728 whole entry, looked up): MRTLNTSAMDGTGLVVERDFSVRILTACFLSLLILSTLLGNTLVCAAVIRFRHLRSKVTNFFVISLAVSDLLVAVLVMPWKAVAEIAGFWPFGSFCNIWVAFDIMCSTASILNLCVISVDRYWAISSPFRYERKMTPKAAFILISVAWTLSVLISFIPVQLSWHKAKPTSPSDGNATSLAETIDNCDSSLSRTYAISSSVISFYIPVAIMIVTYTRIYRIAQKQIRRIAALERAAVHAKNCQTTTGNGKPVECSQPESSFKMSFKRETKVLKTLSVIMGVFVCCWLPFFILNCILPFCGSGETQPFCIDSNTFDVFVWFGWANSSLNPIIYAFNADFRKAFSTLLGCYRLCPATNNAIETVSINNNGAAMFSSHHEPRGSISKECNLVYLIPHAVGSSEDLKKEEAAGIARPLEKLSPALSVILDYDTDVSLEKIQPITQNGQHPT
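Antagonism measured as reduced calcium response to an EC80 dopamine addition following 180 s compound pre-read; cells were inducible HEK293 Trex D1 plated overnight at 30 C, read kinetically at 1 cycle/sec.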
D1 agonist – activates the human D1 dopamine receptor | P21728 | HEK293 T-REx D1 cells, calcium flux, agonist mode | activation, % at 2 µM | 1% of 360,000 active
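Agonism was scored from calcium flux recorded over 180 s (1 read/s) after pintool compound addition, following a 10-cycle baseline. Cells were inducible force-coupled HEK293 TREx D1, plated overnight at 30 C and loaded with no-wash calcium dye.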
D1 potentiator – enhances dopamine response at the human D1 receptor | potentiation, % at 10 µM | HEK293 TREx D1 cells, calcium flux, dopamine EC20 potentiation | P21728 | AID 504651 | 0.036% of 360,000 active; in the data active = potentiation above about 30%
TRHR ag – activates the human TRH receptor; AID 493084; P34981; TRHR cells, calcium flux fluo-8, FDSS agonist mode; 0.18% of 360,000 active; activation, % at 2 µM
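Steps: seed TRHR cells overnight; add fluo-8 no-wash Ca dye, RT 30 min–1.5 h; record 10 s baseline; pin-transfer compounds; monitor fluorescence 1 cycle/s for the agonist window. Calcium increases flag candidate agonists.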
TRHR enhancer – TRH receptor (human) allosteric enhancement. 0.66% of 360,000 active. TRHR cells, fluo-8 calcium fluorescence, EC20 TRH enhancement. P34981. AID 493056. enhancement, % at 2 µM; in the data active = enhancement above about 30%
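Enhancer read-out: after compound pinning and an initial kinetic agonist-mode read, an EC20 of TRH (10 nM final) was injected and fluo-8 calcium signal (Ex 480/Em 530) followed at 1 s/cycle for 100 cycles in TRHR-expressing cells.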
Numbers stand for hits; ! = a repeat was not active. Rule as the data show it, unless noted: active = activation above about 30%; inactive = the rest.

What do the screens show for `CCc1cccc(N2C(=O)N(Cc3c(F)cccc3Cl)c3ccccc3S2(=O)=O)c1`?
D1 antag: inactive; D1 agonist: inactive; D1 potentiator: inactive; TRHR ag: inactive; TRHR enhancer: inactive

How did Cc1cccc(OC(=O)c2nc(SCc3ccccc3F)ncc2Cl)c1 do in these assays?
D1 antag: inactive; D1 agonist: inactive; D1 potentiator: inactive; TRHR ag: inactive; TRHR enhancer: inactive

Results for COCc1cc(C)nc(OCC(=O)N/N=C/c2ccccc2)c1C#N ?
D1 antag: inactive; D1 agonist: inactive; D1 potentiator: inactive; TRHR ag: inactive; TRHR enhancer: inactive

Results for COC(=O)c1cc2sccc2n1Cc1ccc(F)cc1Cl ?
D1 antag: inactive; D1 agonist: inactive; D1 potentiator: inactive; TRHR ag: inactive; TRHR enhancer: inactive

What do the screens show for `CC(C)CN(C(=O)c1ccc(C(F)(F)F)cc1)c1c(N)n(CC(C)C)c(=O)[nH]c1=O`?
D1 antag: inactive; D1 agonist: inactive; D1 potentiator: inactive; TRHR ag: inactive; TRHR enhancer: inactive

Results for Cc1oc(-c2ccccc2F)nc1CS(=O)(=O)CC(=O)NCCCN1CCN(C)CC1 ?
D1 antag: inactive; D1 agonist: inactive; D1 potentiator: inactive; TRHR ag: inactive; TRHR enhancer: inactive

Results for Cc1ccc(NC(=S)NC2CCSc3ccccc32)cc1 (stereo not given) ?
D1 antag: -38; D1 agonist: inactive; D1 potentiator: inactive; TRHR ag: inactive; TRHR enhancer: inactive

How did CC(=O)N1CCN(c2nc(N)c(C#N)c(CC#N)c2C#N)CC1 do in these assays?
D1 antag: -65; D1 agonist: inactive; D1 potentiator: inactive; TRHR ag: inactive; TRHR enhancer: inactive

Results for CCCCN(C(=O)C1CC(=O)N(CCc2ccc(OC)c(OC)c2)C1)c1c(N)n(CCCC)c(=O)[nH]c1=O (stereo not given) ?
D1 antag: inactive; D1 agonist: inactive; D1 potentiator: inactive; TRHR ag: inactive; TRHR enhancer: 30.3

How did O=C(Nc1c(-c2ccccc2)nc2ccccn12)c1ccccc1F do in these assays?
D1 antag: -75!; D1 agonist: inactive; D1 potentiator: inactive; TRHR ag: inactive; TRHR enhancer: inactive

What do the screens show for `Cn1cc(S(=O)(=O)N2CCCCCC2)cc1C(=O)Nc1ccc(Cl)c(C(F)(F)F)c1`?
D1 antag: inactive; D1 agonist: inactive; D1 potentiator: inactive; TRHR ag: inactive; TRHR enhancer: inactive

How did CCn1ncc(S(=O)(=O)Nc2cccnc2)c1C do in these assays?
D1 antag: -41.0; D1 agonist: inactive; D1 potentiator: inactive; TRHR ag: inactive; TRHR enhancer: inactive

What do the screens show for `CC(=O)c1cccc(NC(=O)CSc2nc3ccccc3nc2Cc2ccc(F)cc2)c1`?
D1 antag: inactive; D1 agonist: inactive; D1 potentiator: inactive; TRHR ag: inactive; TRHR enhancer: inactive

Results for CC(C)C[C@H](NC(=O)CCCn1nnc2ccccc2c1=O)C(=O)O ?
D1 antag: inactive; D1 agonist: inactive; D1 potentiator: inactive; TRHR ag: inactive; TRHR enhancer: inactive

How did CC(=O)c1ccc(C(=O)Nc2ccc3c(c2)C(=O)NC3=O)cc1 do in these assays?
D1 antag: -35; D1 agonist: inactive; D1 potentiator: inactive; TRHR ag: inactive; TRHR enhancer: inactive

What do the screens show for `CCCC(=O)NCCc1nc2ccccc2n1CC(=O)c1ccccc1`?
D1 antag: inactive; D1 agonist: inactive; D1 potentiator: inactive; TRHR ag: inactive; TRHR enhancer: inactive

What do the screens show for `COCCCNc1nc(NCc2ccccc2OC)c2cnn(C)c2n1`?
D1 antag: inactive; D1 agonist: inactive; D1 potentiator: inactive; TRHR ag: inactive; TRHR enhancer: inactive

How did COc1ccc(-c2nc(NC(=O)Cn3cnnn3)sc2C)cc1 do in these assays?
D1 antag: inactive; D1 agonist: inactive; D1 potentiator: inactive; TRHR ag: inactive; TRHR enhancer: inactive

Results for COc1ccccc1NC(=O)c1ccc(S(=O)(=O)N2CCCC2)cc1 ?
D1 antag: inactive; D1 agonist: inactive; D1 potentiator: inactive; TRHR ag: inactive; TRHR enhancer: inactive

How did CSC1=NCCN1C(=O)Cc1ccc(-c2ccccc2)cc1 do in these assays?
D1 antag: -40; D1 agonist: inactive; D1 potentiator: inactive; TRHR ag: inactive; TRHR enhancer: inactive

What do the screens show for `Cc1cc2oc(=O)c(CC(=O)NCCc3ccccc3F)c(C)c2c2occ(C(C)(C)C)c12`?
D1 antag: inactive; D1 agonist: inactive; D1 potentiator: inactive; TRHR ag: inactive; TRHR enhancer: inactive

Results for CCOC(=O)c1oc2ccc(S(=O)(=O)n3nc(-c4ccc(C)cc4)cc3N)cc2c1C ?
D1 antag: inactive; D1 agonist: inactive; D1 potentiator: inactive; TRHR ag: inactive; TRHR enhancer: 42!

Results for CC(=O)c1ccc(NC(=O)c2cccc(N3C(=O)c4ccccc4C3=O)c2)cc1 ?
D1 antag: -31; D1 agonist: inactive; D1 potentiator: inactive; TRHR ag: inactive; TRHR enhancer: inactive

Results for Cc1cn(CC2COC(C)(C)O2)c(=O)[nH]c1=O (stereo not given) ?
D1 antag: -30; D1 agonist: inactive; D1 potentiator: inactive; TRHR ag: inactive; TRHR enhancer: inactive

How did CC(=O)c1c(C)n(C)c2ccc(OC(=O)c3ccc([N+](=O)[O-])cc3)cc12 do in these assays?
D1 antag: inactive; D1 agonist: inactive; D1 potentiator: inactive; TRHR ag: inactive; TRHR enhancer: 40

How did N#C/C(=C\c1ccc(OCC(N)=O)cc1)C(=O)NC1CC1 do in these assays?
D1 antag: -36.2; D1 agonist: inactive; D1 potentiator: inactive; TRHR ag: inactive; TRHR enhancer: inactive

How did CCCc1cc(C(=O)OC)c(NC(=O)CCCC(=O)O)s1 do in these assays?
D1 antag: inactive; D1 agonist: inactive; D1 potentiator: inactive; TRHR ag: inactive; TRHR enhancer: 35.9

How did CCOC(=O)c1nn(-c2ccc(F)cc2)c(=O)c2c(N)scc12 do in these assays?
D1 antag: -51.5; D1 agonist: 59.2; D1 potentiator: inactive; TRHR ag: inactive; TRHR enhancer: inactive

How did CC(=O)N1N=C(c2cccc(NS(=O)(=O)c3ccc(C)cc3)c2)CC1c1ccco1 (stereo not given) do in these assays?
D1 antag: inactive; D1 agonist: inactive; D1 potentiator: inactive; TRHR ag: inactive; TRHR enhancer: inactive

Results for Cc1ccccc1N1CCN(C2CCCN(C(=O)CN3CCCC3=O)C2)CC1 (stereo not given) ?
D1 antag: inactive; D1 agonist: inactive; D1 potentiator: inactive; TRHR ag: inactive; TRHR enhancer: inactive

How did Cc1cc2oc(C(=O)Nc3sc4c(c3C(=O)NCc3ccccc3)CCCC4)cc(=O)c2cc1C do in these assays?
D1 antag: inactive; D1 agonist: inactive; D1 potentiator: inactive; TRHR ag: inactive; TRHR enhancer: inactive
